PubChem BioAssay AID2110 (National Center for Advancing Translational Sciences (NCATS), 2009)
Where “and” joins values, the source holds several entries; their conditions need not be identical. Identical values can stand only once. Results filed as inconclusive are left out. Calls of active or inactive are those of the source. Calls come from the whole dose curve; as a rule, active = well fitted curve in either direction with a large enough effect; inconclusive = small, poorly fitted or top-dose-only effect; inactive = no such curve, though single readings can be large or run the other way.

What follows are molecules tested against Lysosomal alpha-glucosidase (Homo sapiens) (UniProt P10253) (assay: Confirmation of Inhibitors and Activators of Purified Human alpha-Glucosidase Using an Alternate Red Fluorescent Susbtrate). Conditions: purified enzyme, red fluorogenic substrate; series mostly up to 63.4 µM.
Description: NIH Chemical Genomics Center [NCGC]
NIH Molecular Libraries Probe Production centers Network [MLPCN]
Assay Submitter (PI): Wei Zheng
Alpha-glucosidase is responsible for hydrolysis of terminal, non-reducing 1,4-linked alpha-D-glucose residues with release of alpha-D-glucose. It is a lysosomal hydrolase that is required for the degradation of a small percentage (1-3%) of cellular glycogen in human. Deficiency of this enzyme results in glycogen-storage disease type II (GSDII), also referred to as Pompe disease, an autosomal recessive disorder. Structurally normal glycogen is accumulated in lysosomes and cytoplasm in affected patients, primarily in muscle tissues. Excessive glycogen storage within lysosomes may interrupt normal functioning of other organelles and leads to cellular injury. In turn, this leads to enlargement and dysfunction of the entire organ involved (eg, cardiomyopathy and muscle weakness).
It has reported that the improper folding and trafficking of alpha-glucosidase resultinged from the genetic mutations may account for a significant number of Pomrope patients. […] We optimized this alpha-glucosidase assay in 1536-well plate format for identifying the novel small molecule inhibitors with the structures other than the sugar analogs in order to develop the new pharmacological chaperones. This assay attempted to confirm hits from the primary screening using an alternate fluor than the primary screen used.
NCGC Assay Protocol Summary:
This is a fluorogenic enzyme assay with resorufin-alpha-D-pyranoside as the substrate and recombinant human alpha-glucosidase as the enzyme preparation. Upon the hydrolysis of this fluorogenic substrate, the resulting product, resorufin, can be excited at 573 nm and emits at 610 nm which can be detected by a standard fluorescence plate reader. Data were normalized to the controls for basal activity (without enzyme) and 100% activity (with enzyme). The AC50 values were determined from concentration-response data modeled with the standard Hill equation.
Assay buffer: 50 mM citric acid (titrated with potassium phosphate to pH 5.0), 0.005% Tween-20, pH 5.0. (pH 5.0 is an optimal condition for this enzyme assay)
1536-well assay protocol for the human alpha-glucosidase:
(1) Add 2 ul/well of enzyme (4 nM final)
(2) Add 23 nL compounds in DMSO solution. The final titration was 0.7 nM to 77 uM.
(3) Add 1 ul of substrate (400 uM final)
(4) Incubate at room temperature for 20 min.
(5) Add 2 ul stop solution (1M NaOH and 1M Glycine mixture, pH 10)
(6) Detect the assay plate in a ViewLux plate reader (PerkinElmer) with Ex=365 nm and Em=440nm.
Keywords: Alpha-glucosidase, Pompe Disease, pharmacological chaperone, chaperone therapy, high throughput screening, alpha-glucosidase inhibitor, MLSMR, MLSCN, NIH Roadmap, qHTS and NCGC

| Compound | Potency |
| --- | --- |
| CC(=O)c1ccc(N2CCN(S(=O)(=O)c3ccc4c(c3)C(Cl)(Cl)C(=O)N4)CC2)cc1 | 41.1 µM [inhibitor] (active) |
| CC(O)[C@@H](O)[C@H]1CNc2nc(N)[nH]c(=O)c2N1 (stereo not given in full) | inactive |
| CCCN1CNc2c(c(=O)[nH]c(=S)n2CCc2cc(Cl)ccc2Cl)C1 | 0.794 µM (active) |
| OCC1NCC(O)C(O)C1O (stereo not given) | inactive |
| CCCN1CNc2c(c(=O)[nH]c(=S)n2CCc2cc(Cl)cc(Cl)c2)C1 | 2 µM (active) |
| CC(=O)c1ccc(N2CCN(S(=O)(=O)c3ccc4c(c3)CCC(=O)N4)CC2)cc1 | inactive |
| COc1ccc(CCn2c3c(c(=O)[nH]c2=S)CN(c2ccccc2)CN3)cc1OC | 7.94 µM (active) |
| CCCN1CNc2c(c(=O)[nH]c(=S)n2CCCc2ccccc2)C1 | 31.6 µM (active) |
| CC(=O)c1ccc(N2CCN(S(=O)(=O)c3ccc4c(c3)OCC(=O)N4)CC2)cc1 | inactive |
| CCCN1CNc2c(c(=O)[nH]c(=S)n2CCc2cccc(Cl)c2)C1 | 11.2 µM (active) |
| O=Cc1ccc(N2CCN(S(=O)(=O)c3ccc4c(c3)CC(=O)N4)CC2)cc1 | 4.11 µM [inhibitor] (active) |
| COc1ccc(CCn2c3c(c(=O)[nH]c2=S)CN(Cc2ccccc2)CN3)cc1OC | 1.78 µM (active) |
| O=c1[nH]cc(CCc2ccccc2)c2ncncc12 | inactive |
| CCCN1CNc2c(c(=O)[nH]c(=S)n2CCc2cccc(C)c2)C1 | 7.08 µM (active) |
| O=C1Cc2cc(S(=O)(=O)N3CCN(c4ccc([N+](=O)[O-])cc4)CC3)ccc2N1 | 3.26 µM [inhibitor] (active) |
| Nc1nc(N)c2nc(-c3ccccc3)c(N)nc2n1 | inactive |
| CCCN1CNc2c(c(=O)[nH]c(=S)n2CCc2c(Cl)cccc2Cl)C1 | 1.12 µM (active) |
| Cc1ccc(N2CCN(S(=O)(=O)c3ccc4c(c3)CC(=O)N4)CC2)cc1 | inactive |
| OC[C@H]1NC[C@@H](O)[C@@H]1O | inactive |
| CCCN1CNc2c(c(=O)[nH]c(=S)n2Cc2ccc(OC)c(OC)c2)C1 | 2.82 µM (active) |

| Compound | Potency |
| --- | --- |
| CCCN1CNc2c(c(=O)[nH]c(=S)n2CCc2c(OC)cccc2OC)C1 | 14.1 µM (active) |
| CC(=O)c1ccc(N2CCN(S(=O)(=O)c3ccc4c(c3)CC(=O)N4)CC2)cc1 | 919 nM [inhibitor] (active) and 1.06 µM [inhibitor] (active) and 1.3 µM [inhibitor] (active) |
| CCCN1CNc2c(c(=O)[nH]c(=S)n2CCC(C)(C)C)C1 | inactive |
| CCCN1CNc2c(c(=O)[nH]c(=S)n2CCc2cc(OC)ccc2OC)C1 | 6.31 µM (active) |
| COc1ccc(CCn2c(=S)[nH]c(=O)c3[nH]cnc32)cc1OC | inactive |
| CC(=O)c1ccc(N2CCN(S(=O)(=O)c3ccc4c(c3)CCCN4C(C)=O)CC2)cc1 | inactive |
| CCCN1CNc2c(c(=O)[nH]c(=S)n2CCC(C)C)C1 | inactive |
| CC(=O)c1ccc(N2CCN(S(=O)(=O)c3ccc4[nH]c(=O)[nH]c4c3)CC2)cc1 | inactive |
| COc1ccc(C#Cc2c[nH]c(=O)c3cncnc23)cc1OC | inactive |
| Clc1ncc(C#Cc2ccccc2)c2ncncc12 | inactive |
| CCCN1CNc2c(c(=O)[nH]c(=S)n2CCc2cccc(C)c2C)C1 | 1.12 µM (active) |
| CC(=O)c1ccc(N2CCN(S(=O)(=O)c3ccc4[nH]c(=O)oc4c3)CC2)cc1 | inactive |
| O=C1Cc2cc(S(=O)(=O)N3CCN(c4ccc(O)cc4)CC3)ccc2N1 | 2.37 µM [inhibitor] (active) |
| CC(=O)c1ccc(N2CCN(S(=O)(=O)c3cc4c(cc3Cl)NC(=O)C4)CC2)cc1 | 1.63 µM [inhibitor] (active) and 5.17 µM [inhibitor] (active) |
| O=c1[nH]cc(C#Cc2ccccc2)c2ncncc12 | inactive |
| CCCN1CNc2c(c(=O)[nH]c(=S)n2CCc2ccc(Cl)c(Cl)c2)C1 | 2.24 µM (active) |
| CC(=O)N1CCN(S(=O)(=O)c2ccc3c(c2)CC(=O)N3)CC1 | 14.9 µM [inhibitor] (active) |
| CCCN1CNc2c(c(=O)[nH]c(=S)n2CCc2ccc(OCC)c(OCC)c2)C1 | 1.78 µM (active) |
| CCCN1CNc2c(c(=O)[nH]c(=S)n2CCc2ccccc2C)C1 | 8.91 µM (active) |
| COc1ccc(C#Cc2cnc(Cl)c3cncnc23)cc1OC | inactive |
